Screening results from PubChem.
A selection: hits, their analogues and other compounds. The true share with any hit is near 6.7%.
Tcruzi prolif: T. cruzi intracellular proliferation inhibitors, primary screen, cell-based, beta-gal Tulahuen parasites, NIH3T3 host, luminescence; T. cruzi beta-gal in NIH3T3, GalScreen luminescence, 90 h; inhibition, % at 8.34 µM; 77,000 compounds, 5.9% hits;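 active = mean inhibition above about 93%, with at least 55% of replicates each passing it, limit read from the data, passing the limit was not always enough; inconclusive = only one of those two conditions holds; inactive = neither condition holds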
C diff growth: C. difficile growth inhibitors, primary screen, HTS; Clostridium difficile clinical isolate growth, OD600, 24 h; stronger effect = lower value; growth activity, negative = inhibition, % at 16 µg/mL (by protocol); 86,000 compounds, 0.25% hits; AID 1259249, 2017;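 active = mean growth activity at or below -80% and every replicate also at or below -80%; inconclusive = mean at or below -80% but some replicate above -80%; inactive = mean growth activity above -80%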
Pf Dd2 inh: P. falciparum Dd2 growth inhibitors, primary screen, SYBR Green fluorescence, single dose replicates | 72 h; stronger effect = lower value | activity change, % at 10 µM | 94,000 compounds, 2.3% hits | AID 1159554, 2015; in the data active = activity change below about -80%; inconclusive = no clear call, values can overlap the other calls
Of the large screens only hits and unclear results are named; the others gave an inactive call.

O=C1CN(Cc2ccc(F)cc2)C[C@@H]2[C@@H](c3ccc(Br)cc3)[C@H](CO)N12	Pf Dd2 inh -87 (no result: Tcruzi prolif)
C[C@@H]1CCCCO[C@@H](CN(C)CC2CCCCC2)[C@H](C)CN([C@@H](C)CO)C(=O)c2cc(NC(=O)CCCCCC(=O)Nc3ccccc3N)ccc2O1	Pf Dd2 inh -81.1
O=C(C[C@H]1C[C@H]2c3cc(NS(=O)(=O)c4ccccc4)ccc3O[C@H]2[C@@H](CO)O1)N1CCCCC1	none
C[C@@H]1CCCCO[C@H](CN(C)C(=O)Nc2ccccc2)[C@@H](C)CN([C@@H](C)CO)C(=O)c2cc(NC(=O)c3ccncc3)ccc2O1	none
C[C@@H]1CN([C@H](C)CO)S(=O)(=O)c2ccc(/C=C/c3ccccc3)cc2O[C@H]1CN(C)C(=O)Nc1cc(F)ccc1F	Pf Dd2 inh -84 (no result: Tcruzi prolif)
O=C(Nc1ccc(F)cc1)Nc1ccc2c(c1)[C@@H]1C[C@@H](CC(=O)N3CCCCC3)O[C@H](CO)[C@@H]1O2	none
COc1ccccc1CN1CC2(C1)[C@H](c1ccccc1)[C@@H](CO)N2Cc1ccccc1	Pf Dd2 inh -90.0 (no result: Tcruzi prolif)
COc1cccc(-c2ccc3c(c2)[C@H]2[C@H](CCN2Cc2ccccc2OC)[C@H](CO)N3)c1	C diff growth -90.6
CCCN(C)C[C@H]1Oc2cc(C#Cc3ccccc3OC)ccc2S(=O)(=O)N([C@H](C)CO)C[C@H]1C	Pf Dd2 inh -81
COc1ccc2c3c(n(C)c2c1)[C@H](CO)N(C(=O)c1ccccc1)CC31CN(C(=O)c2ccccc2)C1	none (no result: Tcruzi prolif)
CCCC#Cc1cnc2c(c1)C(=O)N([C@H](C)CO)C[C@H](C)[C@@H](CN(C)S(=O)(=O)c1cccc(OC)c1)O2	none
COc1ccc(S(=O)(=O)N(C)C[C@H]2Oc3c(NS(=O)(=O)c4cccs4)cccc3C(=O)N([C@@H](C)CO)C[C@H]2C)cc1	none
Cc1ccc(S(=O)(=O)Nc2ccc3c(c2)CC(=O)N([C@H](C)CO)C[C@@H](C)[C@@H](CN(C)C(=O)Nc2c(C)noc2C)O3)cc1	none
C[C@@H]1CCCCO[C@@H](CN(C)CC2CCCCC2)[C@H](C)CN([C@H](C)CO)C(=O)c2cc(NS(=O)(=O)c3ccc(Cl)cc3)ccc2O1	none
C[C@@H]1CN([C@H](C)CO)C(=O)c2cc(NC(=O)Cn3cnnn3)ccc2O[C@@H]1CN(C)C	none (no result: Tcruzi prolif)
C/C=C/c1ccc([C@H]2[C@@H](CO)N(CC3CC3)[C@@H]2CNC(=O)NC(C)C)cc1	none (no result: Tcruzi prolif)
CCc1nc(N2[C@H](C#N)[C@H](c3ccccc3-c3ccccc3F)[C@@H]2CO)sc1C	Pf Dd2 inh -80.7 (no result: Tcruzi prolif)
CS(=O)(=O)N1CC2(C1)[C@@H](c1ccccc1)[C@@H](CO)N2CCC(F)(F)F	none (no result: Tcruzi prolif)
C[C@H](CO)N1C[C@H](C)[C@@H](CN(C)C(=O)Nc2ccc(F)cc2)OCCCC[C@H](C)Oc2ccc(NC(=O)Nc3ccc(C(F)(F)F)cc3)cc2C1=O	none
Cc1ccc(S(=O)(=O)N[C@@H]2C=C[C@H](CC(=O)NCCCN(C)C)O[C@@H]2CO)cc1	none
C[C@@H]1CN([C@@H](C)CO)C(=O)c2cccc(NC(=O)CCCCCC(=O)Nc3ccccc3N)c2O[C@H]1CN(C)CC1CC1	Pf Dd2 inh -85 (no result: Tcruzi prolif)
C[C@H]1CN([C@@H](C)CO)C(=O)c2cccc(NC(=O)Nc3ccc4c(c3)OCO4)c2O[C@H]1CN(C)C(=O)Nc1ccc2c(c1)OCO2	none
C/C=C/c1ccc([C@H]2[C@@H](CO)N(CC3CCCC3)C23CN(C(=O)CC)C3)cc1	none (no result: Tcruzi prolif)
C[C@@H]1CCCCO[C@@H](CN(C)C(=O)Nc2ccc3c(c2)OCO3)[C@@H](C)CN([C@@H](C)CO)C(=O)c2cc(NC(=O)Cc3ccccc3)ccc2O1	Pf Dd2 inh -83
Cc1ccc(S(=O)(=O)N[C@H]2CC[C@H](CCn3cc(C(C)C)nn3)O[C@H]2CO)cc1	none
CC(=O)N(C)C[C@H]1Oc2cc(-c3cccnc3)ccc2S(=O)(=O)N([C@H](C)CO)C[C@H]1C	none (no result: C diff growth)
C[C@@H]1CCCCO[C@H](CN(C)Cc2ccc(C(F)(F)F)cc2)[C@H](C)CN([C@@H](C)CO)C(=O)c2cc(NS(=O)(=O)c3cn(C)cn3)ccc2O1	none
C[C@@H]1CCCCO[C@@H](CN(C)Cc2ccncc2)[C@H](C)CN([C@H](C)CO)C(=O)c2cc(NC(=O)Nc3ccc(C(F)(F)F)cc3)ccc2O1	none
Cc1ccc(S(=O)(=O)N(C)C[C@H]2OCCCC[C@@H](C)Oc3ccc(NC(=O)CCCCCC(=O)Nc4ccccc4N)cc3C(=O)N([C@H](C)CO)C[C@@H]2C)cc1	Pf Dd2 inh -87 (no result: Tcruzi prolif)
COCC(=O)N1CCC2(CC1)CN(Cc1ccc3c(c1)OCO3)[C@@H](CO)c1c2c2ccc(OC)cc2n1C	none (no result: Tcruzi prolif)
COc1cccc(S(=O)(=O)N2CCC3(CC2)CN[C@H](CO)c2[nH]c4cc(OC)ccc4c23)c1	Pf Dd2 inh -88 (no result: Tcruzi prolif)
N#Cc1ccc(-c2ccc([C@@H]3[C@@H](CO)N4CCCCN(C(=O)Nc5ccc(F)cc5)C[C@H]34)cc2)cc1	none
O=C(c1cccnc1)N1CC(=O)N2[C@H](C1)[C@@H](c1ccc(-c3cccnc3)cc1)[C@@H]2CO	Pf Dd2 inh -87 (no result: Tcruzi prolif)
CN1[C@H](CO)[C@@H]2c3ccccc3N(C(=O)c3ccc(F)cc3)C[C@@H]21	none
Cc1ccc(S(=O)(=O)N(C)C[C@@H]2OCCCC[C@@H](C)Oc3ccc(NC(=O)C4CCCCC4)cc3C(=O)N([C@@H](C)CO)C[C@H]2C)cc1	none (no result: C diff growth)
COc1ccc2c3c(n(C)c2c1)[C@@H](CO)N(C(=O)Nc1ccc(F)cc1)CC31CCN(C(=O)CC2CC2)CC1	none (no result: Tcruzi prolif)
Cc1noc(C)c1NC(=O)Nc1ccc2c(c1)CC(=O)N([C@@H](C)CO)C[C@@H](C)[C@H](CN(C)Cc1ccc(C(=O)O)cc1)O2	none
C[C@@H]1CCCCO[C@@H](CN(C)Cc2ccc(C(=O)Nc3ccccc3N)cc2)[C@@H](C)CN([C@H](C)CO)C(=O)c2cc(NS(C)(=O)=O)ccc2O1	none (no result: Tcruzi prolif)
O=C(C[C@H]1C[C@@H]2c3cc(NC(=O)c4cccnc4)ccc3O[C@@H]2[C@@H](CO)O1)NCCN1CCCCC1	none (no result: C diff growth)
O=C(C1CCCCC1)N1CC2(C1)[C@@H](c1ccccc1)[C@@H](CO)N2C(=O)NC1CCCC1	none (no result: Tcruzi prolif)
O=C(NCC[C@H]1CC[C@@H](NC(=O)C2CCCCC2)[C@@H](CO)O1)c1cc(Cl)cc(Cl)c1	none
Cc1noc(C)c1S(=O)(=O)Nc1ccc2c(c1)C(=O)N([C@@H](C)CO)C[C@@H](C)[C@@H](CN(C)C(=O)Nc1ccc(C(F)(F)F)cc1)OCCCC[C@H](C)O2	Pf Dd2 inh -81.7
O=C(c1ccncc1)N1CC(=O)N2[C@H](C1)[C@@H](c1ccc(-c3cccnc3)cc1)[C@@H]2CO	Pf Dd2 inh -86 (no result: Tcruzi prolif)
C/C=C/c1ccc([C@H]2[C@@H](CO)N(CC3CCCC3)C23CN(C(=O)CC2CC2)C3)cc1	Pf Dd2 inh -87 (no result: Tcruzi prolif)
CO[C@@H]1CN(C)C(=O)c2ccc(NC(=O)Nc3ccccc3Cl)cc2OC[C@@H](C)N(C)C[C@H]1C	Pf Dd2 inh -87 (no result: C diff growth)
CNC[C@H]1OCCCC[C@H](C)Oc2ccc(NC(=O)Nc3c(C)noc3C)cc2C(=O)N([C@@H](C)CO)C[C@@H]1C	none
O=C(C1CCCC1)N1CC(=O)N2[C@H](CO)[C@H](c3ccc(-c4cccnc4)cc3)[C@H]2C1	Pf Dd2 inh -90 (no result: Tcruzi prolif)
C[C@@H]1CN([C@@H](C)CO)C(=O)c2cc(NC(=O)Nc3ccc4c(c3)OCO4)ccc2O[C@@H](C)CCCCO[C@@H]1CN(C)Cc1ccc(C(F)(F)F)cc1	none (no result: C diff growth)
